Reference: the supplement of paper PMC10981050
Values joined by “and” are separate entries in the source; they are usually repeats but may differ in a detail not shown here. Identical values can stand only once. Counter-ions that a name gives are not always drawn.

Legend:
Assay in all cases: cell viability relative to vehicle control; higher = less cytotoxic
Details in all cases: 10 µM
K562 = test system: K562
Method in brief: (§1)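 Four leukaemia lines, as CRISPR-edited mutant clones and isogenic wild-type clones, were tested against Selleck bioactive, kinase and epigenetic probe libraries after removal of identity-inconsistent compounds. Cells were exposed to a single 10 µM dose for 48 h, and CellTiter-Glo luminescence was then read. Viability was calculated relative to the on-plate vehicle control.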

MARIMO = test system: MARIMO
Method in brief: as §1

MOLM14 = test system: MOLM14
Method in brief: as §1

OCI-AML2 = test system: OCI-AML2
Method in brief: as §1

Compound	cell viability (K562; SRSF2 genotype: SRSF2 P95H/wt)	cell viability (K562; SRSF2 genotype: SRSF2 wt/wt) [%]	cell viability (MARIMO; SRSF2 genotype: SRSF2 P95H/wt) [%]	cell viability (MARIMO; SRSF2 genotype: SRSF2 wt/wt) [%]	cell viability (MOLM14; SRSF2 genotype: SRSF2 P95H/wt) [%]	cell viability (MOLM14; SRSF2 genotype: SRSF2 wt/wt) [%]	cell viability (OCI-AML2; SRSF2 genotype: P95H/wt) [%]	cell viability (OCI-AML2; SRSF2 genotype: wt/wt) [%]
COc1cc2c(=O)c(-c3ccc(O)cc3)coc2cc1O[C@@H]1O[C@H](CO)[C@@H](O)[C@H](O)[C@H]1O [Glycitin]	98% and 97.4%	101	95.2	103	97.1	103	89.3	87
CN1C(C(=O)Nc2ccccn2)=C(O)c2sc(Cl)cc2S1(=O)=O [Lornoxicam (Xefo)]	94.3% and 91.8%	87.5	87.2	95.8	91	87.8	92.8	94.5
O=C(NCc1ccc(Oc2ccccc2)cc1)c1nc(-c2cc(Br)c(O)c(Br)c2)no1	77.6% and 72%	66.7	80.5	91.8	59.8	84.5	88.4	81.9
C[C@H](CCC(=O)O)[C@H]1CC[C@H]2[C@@H]3[C@H](O)C[C@@H]4C[C@H](O)CC[C@]4(C)[C@H]3C[C@H](O)[C@]12C [Sodium cholate]	103% and 101%	94.5	88.2	96.6	89.8	93.4	88	96.5
COc1cc2c(cc1OC)-c1cc3ccc4c(c3c[n+]1CC2)OCO4 [Epiberberine]	84.1% and 89.4%	85.8	98.2	98.2	94.8	86.9	86.4	89.3
CCOC(=O)[C@H](CCc1ccccc1)N[C@@H](C)C(=O)N1C(=O)N(C)C[C@H]1C(=O)O [Imidapril HCl]	93.9% and 85.6%	90.9	84.9	94.4	95.1	95.2	108	87.7
O=C1N=C(N2CCOCC2)CN1c1ccc(Cl)cc1	107% and 99%	94.4	99.3	111	94.8	104	95.4	86.8
COCC1=C(C(=O)OC(C)OC(=O)OC(C)C)N2C(=O)[C@@H](NC(=O)/C(=N\OC)c3csc(N)n3)[C@H]2SC1 (stereo not given in full) [Cefpodoxime proxetil]	103% and 105%	92.6	91.9	100	90.4	95.7	90.3	94.9
O=C(O)c1ccc2c(c1)C(=O)c1ccccc1C2=O [Anthraquinone-2-carboxylic Acid]	100% and 101%	92.5	98	92	102	98.5	96.3	94.9
CCCCCCCCCC(=O)N[C@@H](Cc1c[nH]c2ccccc12)C(=O)N[C@H](CC(N)=O)C(=O)N[C@@H](CC(=O)O)C(=O)N[C@@H]1C(=O)NCC(=O)N[C@@H](CCCN)C(=O)N[C@@H](CC(=O)O)C(=O)N[C@H](C)C(=O)N[C@@H](CC(=O)O)C(=O)NCC(=O)N[C@H](CO)C(=O)N[C@@H]([C@H](C)CC(=O)O)C(=O)N[C@@H](CC(=O)c2ccccc2N)C(=O)O[C@@H]1C [Daptomycin]	94.1% and 95.3%	95	94	103	99	96.5	96	103
O=C(NCCCNc1nc(Nc2cccc(CN3CCOCC3)c2)ncc1C1CC1)C1CCC1	74.5% and 95.7%	84.8	69.5	74.1	8.31	6.65	17.8	21.4
COc1ccc([C@]2(C#N)CC[C@@H](C(=O)O)CC2)cc1OC1CCCC1	96.5% and 91.9%	99.1	93.8	110	94.8	100	95.6	102
CC(C)CC(=O)Nc1n[nH]c2c1CN(C(=O)C1CCN(C)CC1)C2(C)C	37.5% and 39.7%	38.4	15.8	6.67	2.48	1.14	8.45	17.8
COC(=O)[C@H](O)[C@@H](NC(=O)c1ccccc1)c1ccccc1	108% and 104%	107	108	103	98.1	106	104	110
CCCOc1ccc(C(=O)OCCN(CC)CC)cc1N [Proparacaine HCl]	99.7% and 99.3%	99.5	103	104	99.1	99.7	90.2	103
CC(=O)N[C@@H](CS)C(=O)O [Acetylcysteine]	101% and 97.9%	95.6	97.5	92.6	97	97.5	102	98
CCC(=O)O[C@]1(C(=O)SCF)[C@H](C)C[C@H]2[C@@H]3C[C@H](F)C4=CC(=O)C=C[C@]4(C)[C@@]3(F)[C@@H](O)C[C@@]21C [Fluticasone propionate (Flonase, Veramyst)]	92.7% and 86.5%	88	87.8	99	85.3	83.2	86.7	108
O=c1c(-c2ccc(O)cc2)coc2cc(O[C@@H]3O[C@H](CO)[C@@H](O)[C@H](O)[C@H]3O)ccc12 [Daidzin]	94.3% and 101%	96.3	91.7	104	98	104	93.5	98.4
CCOC(=O)C1=C(COCCN)NC(C)=C(C(=O)OC)[C@@H]1c1ccccc1Cl [Levamlodipine]	75.1% and 83.2%	77	72.9	75	50.3	52	30.2	39.7
Cc1nc2cc(F)c(F)cc2n1-c1cncc(Nc2ccc(C(F)(F)F)cc2)n1	10.5% and 26.5%	28	8.44	6.32	11.7	2.75	6.57	9.7

Compound	cell viability (K562; SRSF2 genotype: SRSF2 P95H/wt)	cell viability (K562; SRSF2 genotype: SRSF2 wt/wt) [%]	cell viability (MARIMO; SRSF2 genotype: SRSF2 P95H/wt) [%]	cell viability (MARIMO; SRSF2 genotype: SRSF2 wt/wt) [%]	cell viability (MOLM14; SRSF2 genotype: SRSF2 P95H/wt) [%]	cell viability (MOLM14; SRSF2 genotype: SRSF2 wt/wt) [%]	cell viability (OCI-AML2; SRSF2 genotype: P95H/wt) [%]	cell viability (OCI-AML2; SRSF2 genotype: wt/wt) [%]
CN[C@H]1C(=O)N[C@@H]2Cc3ccc(cc3)Oc3cc4cc(c3O[C@@H]3O[C@H](C(=O)O)[C@@H](O)[C@H](O)[C@H]3NC(=O)CCCCCCCCC(C)C)Oc3ccc(cc3Cl)[C@@H](O)[C@@H]3NC(=O)[C@H](NC(=O)[C@@H]4NC(=O)[C@@H](NC2=O)c2cc(cc(O)c2Cl)Oc2cc1ccc2O)c1ccc(O)c(c1)-c1c(O[C@H]2O[C@H](CO)[C@@H](O)[C@H](O)[C@@H]2O)cc(O)cc1[C@@H](C(=O)NCCCN(C)C)NC3=O [Dalbavancin]	97.1% and 89.6%	94.9	95.8	103	96.6	97.9	86.5	106
CO[C@H]1/C=C/O[C@@]2(C)Oc3c(C)c(O)c4c(O)c(c(/C=N/N5CCN(C6CCCC6)CC5)c(O)c4c3C2=O)NC(=O)/C(C)=C\C=C\[C@H](C)[C@H](O)[C@@H](C)[C@@H](O)[C@@H](C)[C@H](OC(C)=O)[C@@H]1C [Rifapentine]	87.7% and 92.5%	87.4	78.3	109	56.2	67	56.1	57.2
CCOC(=O)C1=C(N)Oc2ccc(Cl)cc2C1C(C#N)C(=O)OCC (stereo not given)	85.4% and 84.9%	65.4	56.6	55.8	64.2	93.2	63.7	64.2
O=C(/C=C/N1C[C@H]2C[C@@H]1CN2c1ccccn1)c1ccccc1O	93.1% and 98%	97.1	95.5	96.5	102	99.2	104	105
Nc1nc(NCCc2ccc(O)cc2)nc2nc(-c3ccco3)nn12	92.4% and 100%	94.8	102	110	94.4	104	97	104
CNC(=C[N+](=O)[O-])NCCSCc1ccc(CN(C)C)o1 [Ranitidine Hydrochloride]	108% and 98.4%	102	99.9	106	103	103	91	105
COc1cc2c3cc1Oc1c(OC)c(OC)cc4c1[C@@H](Cc1ccc(O)c(c1)Oc1ccc(cc1)C[C@@H]3N(C)CC2)N(C)CC4 [Berbamine]	62.8% and 49.4%	57.5	72.7	67.2	72.8	67.6	39.3	54.9
C/C(=N\NC(=O)c1cccc(S(=O)(=O)N2CCOCC2)c1)c1cc(Cl)ccc1O	57.4% and 51.4%	37	20.1	24.4	6.59	1.96	10.8	11.4
CC(C)(C)C1CCC(CC2=C(O)c3ccccc3C(=O)C2=O)CC1 (stereo not given) [Buparvaquone]	76.6% and 81.5%	77	84.1	101	63.2	42.9	80.4	75.3
CS(=O)(=O)N1CCN(Cc2cc3nc(-c4cccc5[nH]ncc45)nc(N4CCOCC4)c3s2)CC1 [Pictilisib (GDC-0941)]	88.3% and 97.1%	94.5	64.3	57.8	55.9	64.6	48.5	55
Cc1ccc(NC(=O)C2(c3ccc4c(c3)OC(F)(F)O4)CC2)nc1-c1cccc(C(=O)O)c1 [VX-809 (Lumacaftor)]	108% and 106%	112	115	113	109	106	106	122
O=c1c2ccccc2oc2ccccc12 [Xanthone (Genicide)]	102% and 103%	94.9	96.5	102	105	108	93.1	96.4
CCCc1nc2c(C)cc(-c3nc4ccccc4n3C)cc2n1Cc1ccc(-c2ccccc2C(=O)O)cc1 [Telmisartan (Micardis)]	103% and 107%	99.5	112	117	110	103	108	128
CCCCCCCCCC(C)O (stereo not given) [2-Undecanol]	109% and 107%	105	111	102	110	108	110	105
Cc1cccc(C)c1NC(=O)C1CCCCN1C (stereo not given) [Mepivacaine HCl]	105% and 102%	111	106	95.3	96.5	102	108	99
C[C@H]1[C@H](C)CC[C@]2(C(=O)O)CC[C@]3(C)C(=CC[C@@H]4[C@@]5(C)CC[C@H](O)C(C)(C)[C@@H]5CC[C@]43C)[C@H]12 [Ursolic acid (Malol)]	96.5% and 93.7%	90.6	87.2	102	98.2	97	81.4	92.8
OCCN(CCO)c1nc(N2CCCCC2)c2nc(N(CCO)CCO)nc(N3CCCCC3)c2n1 [Dipyridamole (Persantine)]	95.7% and 95.1%	94.8	93.1	114	111	107	99.9	108
N#CC1(c2ccc(NC(=O)c3cccnc3NCc3ccncc3)cc2)CCCC1 [Apatinib mesylate]	79.4% and 87.5%	81.8	77.7	86.2	45.8	42.6	68.4	62.5
Cc1[nH]c(/C=C2\C(=O)Nc3ccc(S(=O)(=O)Cc4c(Cl)cccc4Cl)cc32)c(C)c1C(=O)N1CCC[C@@H]1CN1CCCC1	0.5% and 0.24%	81.8	76.3	87.6	42	46.8	0.12	0.09
C[n+]1c2n(c(=O)c3ccccc31)CCc1c-2[nH]c2ccccc12 [Dehydroevodiamine hydrochloride]	94.4% and 99.8%	89.2	91.7	100	92.8	92.9	86.8	96.2
